# Reference: article PMC4336329 (PLoS ONE, 2015)
# The whole screen tested about 310,000 compounds, of which about 14,000 (4.5%) showed an effect of 50% or more. The effect is printed as a negative number. What follows is part of a selection rich in strong results, with near analogues and random picks from the rest.
# Target: human ether-à-go-go-related gene (hERG) potassium channel (human, UniProt Q12809)
# Experiment: primary screen, population patch clamp on CHO cells stably expressing hERG; higher = less effect of the substance
# 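Also: peak tail current of the secondary pulse compared with the same well before compound.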
# Sequence of human ether-à-go-go-related gene (hERG) potassium channel (Q12809 whole entry, looked up): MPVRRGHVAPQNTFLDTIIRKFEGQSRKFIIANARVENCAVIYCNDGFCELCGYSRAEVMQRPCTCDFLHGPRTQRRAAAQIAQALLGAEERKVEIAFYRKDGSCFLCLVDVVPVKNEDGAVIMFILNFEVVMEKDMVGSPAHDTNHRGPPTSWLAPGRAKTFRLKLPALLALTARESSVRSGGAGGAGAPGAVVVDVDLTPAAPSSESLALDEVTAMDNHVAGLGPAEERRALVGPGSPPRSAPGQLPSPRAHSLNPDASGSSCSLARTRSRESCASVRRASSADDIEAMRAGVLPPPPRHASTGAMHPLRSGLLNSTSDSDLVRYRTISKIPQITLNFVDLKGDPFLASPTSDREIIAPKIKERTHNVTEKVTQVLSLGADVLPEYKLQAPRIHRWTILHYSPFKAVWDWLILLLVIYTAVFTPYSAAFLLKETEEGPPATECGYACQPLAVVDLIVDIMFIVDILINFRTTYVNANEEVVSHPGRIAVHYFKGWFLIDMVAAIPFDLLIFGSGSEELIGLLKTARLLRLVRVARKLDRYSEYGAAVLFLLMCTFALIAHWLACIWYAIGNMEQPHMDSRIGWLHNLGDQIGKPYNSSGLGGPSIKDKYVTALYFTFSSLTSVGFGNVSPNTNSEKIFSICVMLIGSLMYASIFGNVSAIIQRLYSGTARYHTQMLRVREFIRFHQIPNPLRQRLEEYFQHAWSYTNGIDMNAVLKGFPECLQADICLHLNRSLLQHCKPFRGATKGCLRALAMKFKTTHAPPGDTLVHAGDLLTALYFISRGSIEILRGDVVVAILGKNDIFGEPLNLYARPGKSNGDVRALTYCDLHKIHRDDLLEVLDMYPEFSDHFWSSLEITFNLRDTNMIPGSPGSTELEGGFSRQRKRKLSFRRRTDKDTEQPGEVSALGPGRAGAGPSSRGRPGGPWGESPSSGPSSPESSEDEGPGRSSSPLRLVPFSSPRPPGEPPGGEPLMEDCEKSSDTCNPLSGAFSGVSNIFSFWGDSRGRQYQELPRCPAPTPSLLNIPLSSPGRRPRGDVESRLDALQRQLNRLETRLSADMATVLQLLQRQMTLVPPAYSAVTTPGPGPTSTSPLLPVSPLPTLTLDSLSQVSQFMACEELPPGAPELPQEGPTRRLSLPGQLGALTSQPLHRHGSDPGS
row,Structure (SMILES),"hERG current change (%, negative = inhibition) at 10uM [%]"
1,O=C(c1ccco1)N1CCN(c2ncnc3scc(-c4ccccc4)c23)CC1,-64.5
2,CC(NC(=O)CSc1nc2c(cc1C#N)CN(C)CC2)c1ccccc1 (stereo not drawn),-20.3
3,O=C(NCc1ccco1)/C(=C\c1cccnc1)NC(=O)c1ccccc1F,-51.1
4,Cc1ccc(C(=O)N/C(=C\c2cccs2)C(=O)NCc2ccncc2)cc1,-52.9
5,Br.Cn1c(=N)n(CC(=O)c2ccc(Br)cc2)c2ccccc21,-41
6,C/C(=N\Nc1cc(N2CCOCC2)nc(C)n1)c1cccc([N+](=O)[O-])c1,-60.4
7,CCc1ccc(C(=O)NNC(=O)CCN2CCN(Cc3ccccc3)CC2)cc1,-19.8
8,Cc1ccc(Cn2cc(C(=O)NN)c(=O)c3ccc(F)cc32)cc1,-51.6
9,O=C(NCc1ccc2c(c1)OCO2)c1ccc(CS(=O)Cc2cccc(Cl)c2)o1 (stereo not drawn),-23.6
10,COc1ccccc1C(=O)Nc1ccnn1C1CCN(Cc2csc(C(C)=O)c2)CC1,-72.9
11,O=C(COc1ccc(Br)cc1CO)Nc1ccc(F)cc1,-32.8
12,CS(=O)(=O)c1ccc(C(=O)N2CCN(Cc3ccccc3)CC2)cc1,-55
13,O=C(NCCN1CCOCC1)c1ccc(CS(=O)(=O)c2ccc(Br)cc2)o1,-2.9
14,COc1ccc2c(-c3ccccc3)cc(N3CCOCC3)nc2c1.O=C(O)C(=O)O,3.22
15,O=C(Cc1ccc(Br)cc1)N1CCN(C(=O)c2ccco2)CC1,-32.3
16,Cc1ccc(NCC(=O)N/N=C\c2cccc(O)c2)cc1,1.98
17,Cl.Nc1nonc1C(=O)NCCNCc1c(OCc2ccccc2F)ccc2ccccc12,-11.9
18,COc1ccccc1C(=O)OCn1nnc2ccccc2c1=O,-1.17
19,CC(=O)N(Cc1cc2c(C)cc(C)cc2[nH]c1=O)C1CCCCC1,8.13
20,CCOC(=O)C1(CCOc2ccccc2)CCN(Cc2ccc(O)cc2)CC1,-85.1
21,CCc1ccc(N/C(N)=N/c2nc(CSc3ccccn3)cc(=O)[nH]2)cc1,3.29

row,Structure (SMILES),"hERG current change (%, negative = inhibition) at 10uM [%]"
1,COc1ccccc1N1CCN(C(=O)c2cc3c(=O)n4cccc(C)c4nc3s2)CC1,-11.2
2,CSCC[C@H](NC(=O)OC(C)(C)C)c1nnc(SCc2ccccc2)o1,-51.3
3,CCn1c(=O)cc(OCC(=O)Nc2ccccc2N2CCN(C)CC2)c2ccccc21,-58.3
4,COc1ccccc1CNC(=O)COC(=O)Cc1cccc(F)c1,1.78
5,COc1ccc2c(c1)C=C(C(=O)NCc1ccc(Cl)cc1)CO2,-67
6,Cc1ccc(S(=O)(=O)N2CCC(N3CCC(C)CC3)CC2)cc1,-29.1
7,O=C(NCc1cccs1)c1cc(S(=O)(=O)N2CCCCC2)ccc1Cl,5.07
8,Cc1cccc(NC(=S)Nc2ccc3cn[nH]c3c2)c1,1.96
9,Cc1nn(Cc2ccccc2Cl)c2sc(C(=O)NC(C)(C)C)cc12,10.7
10,CN(C)S(=O)(=O)c1cccc(C(=O)NC2CCSc3ccccc32)c1 (stereo not drawn),-5.74
11,COc1cccc(C(c2nnnn2Cc2ccc(F)cc2)N2CCC(C(N)=O)CC2)c1OC (stereo not drawn),-24.8
12,COc1cc(/C=N/NC(=S)NCCc2ccccc2)cc(OC)c1OC,8.26
13,O=c1c2oc3ccccc3c2[nH]c(=S)n1-c1ccc(F)cc1,25.3
14,Cc1cc(C(=O)NC2CCCc3c2cnn3-c2ccc(C)c(C)c2)no1 (stereo not drawn),-42.9
15,CC(=O)NC12CC3CC(C1)CC(C(=O)N1CCN(S(=O)(=O)c4ccccc4[N+](=O)[O-])CC1)(C3)C2,-20.8
16,CN(Cc1cnccn1)C(=O)CC1C(=O)NCCN1Cc1ccc(F)cc1Cl (stereo not drawn),20
17,COc1ccc(S(=O)(=O)NCC2CCCN(CC(C)(C)C)C2)cc1 (stereo not drawn),14.9
18,O=C(C1CCN(C2CCN(Cc3ccsc3)CC2)CC1)N1CCOCC1,-3.8
19,CCN(CC(=O)Nc1ccccc1OC)C(=O)c1cc(-c2ccccc2)nn1-c1ccccc1,-36.9
20,Cc1nc2ncnn2c(N2CCC(C(=O)NC3CCCC3)CC2)c1Cc1ccccc1,-57.4
21,COc1ccc(NC(=S)N(CCN(C)C)Cc2cccs2)cc1,-33.9

row,Structure (SMILES),"hERG current change (%, negative = inhibition) at 10uM [%]"
1,Clc1ccc2c(c1)C(OC1CN3CCC1CC3)c1ccccc1CS2.O=C(O)/C=C\C(=O)O (stereo not drawn),-50.6
2,Cn1cc(C=C2C(=O)OC3(CCCCC3)OC2=O)c2ccccc21,9.19
3,CCCC(=O)C1=C(O)C(C(=O)OC)C(C)(C)CC1=NC(C)C (stereo not drawn),15.1
4,CCOc1cc2c(cc1OCC)-n1cccc1C(c1cc(C)c(OC)cc1C)NC2.Cl (stereo not drawn),-62.1
5,C[N+](C)(C)CC(=O)Nc1ccc(Cl)cc1C(=O)c1ccccc1.[Br-],21.4
6,Brc1ccc(-c2noc(-c3ccccn3)n2)o1,2.68
7,O=C(N/C(=C\c1cccs1)C(=O)N1CCCCCC1)c1ccccc1,-32.3
8,CCOC(=O)C1=C(COC(=O)c2cccs2)NC(=O)NC1C (stereo not drawn),6.08
9,Cc1nc2ccc([N+](=O)[O-])cc2c(=O)n1Cc1ccc(F)cc1,-26.2
10,COc1ccc(S(=O)(=O)N2CCN(CC(=O)NC3CCCC3)CC2)cc1,0.823
11,COc1ccc(CNC(=S)N/N=C(/C)c2ccccc2)cc1,-6.47
12,CC(C)CC(C(=O)OCC(=O)c1c(N)n(C)c(=O)n(C)c1=O)N1C(=O)c2ccccc2C1=O (stereo not drawn),-27
13,Cn1cc(CN2CCN(c3ccccc3)CC2)c2ccccc21,-54
14,CC(=O)NC(C)c1nc2ccccc2n1C(C)C (stereo not drawn),-10.2
15,COc1ccccc1CN(Cc1ccco1)S(=O)(=O)c1ccc(-n2cnnn2)c(OC)c1,7.21
16,COC(=O)[C@@H]1Cc2c([nH]c3ccccc23)C(C)N1C(=O)c1ccccc1 (stereo partly drawn),3.27
17,Cc1cccc(CSc2nc3ccncc3n2CC(=O)Nc2cc(C)cc(C)c2)c1,9.09
18,O=C(O)c1ccccc1C(=O)N1CC=C(c2ccccc2)CC1,3.44
19,Cc1nnc(SCc2ccccc2)n1CC1CCCO1 (stereo not drawn),11.9
20,COc1cc2nc(SCC(N)=O)n(CCC3=CCCCC3)c(=O)c2cc1OC,-10.9
21,O=c1[nH]nc(CNc2ccc(O)cc2)c2ccccc12,-6.61
